Screening results (PubChem BioAssay)
ELG1 genotox = inducers of genotoxicity in HEK293T ELG1-luciferase cells | Potency, µM (highest dose often 46 µM), inactives show at the highest dose activity change, positive = activation, hits mostly activators | HEK293T ELG1-luciferase reporter, luminescence, 16 h | hit rate 1.3% among 330,000 | AID 504466; further: % of control where 0% means no effect; nearly all actives have a fitted effect of over 60% in size
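16 hr compound incubation (37 °C, 5% CO2) of HEK293T cells carrying luciferase-tagged ELG1; luciferase then measured by ONE-Glo luminescence after 30 min at RT.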
NPC1 prom act = NPC1 promoter activation; AID 485313; Huh7 NPC1 promoter luciferase reporter, 24 h; hit rate 2.4% among 320,000; Potency, µM (top dose mostly 9.22 µM), for inactives: at the top dose activation, hits mostly activators; further: % of control where 0% means no effect; nearly all actives have a fitted effect of over 60% in size
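Quantitative HTS used a cell-based reporter: Huh7 cells stably bearing the NPC1 promoter upstream of luciferase were treated with compounds for 24 h, and promoter activation was read as luminescence.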
FLuc counter = firefly luciferase modulation, counter-screen for miR-21 project | P08659 | purified FLuc, Km substrates, luminescence inhibition | Potency, µM (highest dose often 57.5 µM), for the others: top-dose activity change, negative = inhibition, hits mostly inhibitors | hit rate 6.9% among 360,000 | AID 588342;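 further: plate controls were vehicle for no effect and reference inhibitor for full effect; nearly all actives have a fitted effect of over 55% in size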
Target sequence (P08659 whole entry, looked up): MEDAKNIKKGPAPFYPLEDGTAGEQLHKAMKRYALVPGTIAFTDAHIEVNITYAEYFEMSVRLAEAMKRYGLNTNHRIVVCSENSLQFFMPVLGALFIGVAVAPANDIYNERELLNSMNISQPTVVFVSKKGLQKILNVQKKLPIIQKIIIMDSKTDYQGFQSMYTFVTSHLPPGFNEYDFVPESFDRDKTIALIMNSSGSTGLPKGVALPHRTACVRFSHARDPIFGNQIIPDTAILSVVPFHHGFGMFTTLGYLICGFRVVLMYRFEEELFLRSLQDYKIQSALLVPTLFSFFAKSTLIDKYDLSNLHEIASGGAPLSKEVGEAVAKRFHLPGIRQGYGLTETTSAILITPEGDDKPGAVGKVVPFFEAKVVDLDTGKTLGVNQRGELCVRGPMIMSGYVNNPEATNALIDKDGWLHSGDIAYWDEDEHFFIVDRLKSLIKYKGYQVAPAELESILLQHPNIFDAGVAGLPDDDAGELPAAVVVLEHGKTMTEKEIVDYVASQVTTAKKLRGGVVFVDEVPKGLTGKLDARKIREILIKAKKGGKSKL
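Biochemical qHTS of compounds, final roughly 60 µM downward over six points, against 10 nM purified firefly luciferase using Km concentrations of substrates (10 uM D-luciferin, 10 uM ATP) in Tris acetate pH 7.5 buffer; luminescence output.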
SMN2 splice enh = enhancers of SMN2 splice variant expression; hit rate 2.8% among 210,000; Potency, µM (highest dose often 46.1 µM), for the others: at the highest dose activity change, positive = activation, usual class: activators; HEK293 SMN2-luciferase splicing reporter, luminescence, 30-36 h; further: % of control where 0% means no effect; nearly all actives have a fitted effect of over 55% in size
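HEK293 cells carry an SMN2 minigene-luciferase reporter in which exon 7 inclusion puts luciferase in frame. Cells were seeded at 2000 cells/well, attached for 10-12 hours, then exposed to compounds for 30-36 hours at 37C before ONE-Glo luminescence.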
Rab9 promoter act = activates the Rab9 promoter | AID 485297 | Potency, µM (titrated, usually from 9.22 µM), for inactives: at the top dose activation, negative = inhibition, actives largely listed as activators | hit rate 2.8% among 320,000 | Huh7 Rab9 promoter-luciferase reporter, luminescence, 24 h; further: % of control where 0% means no effect; nearly all actives have a fitted effect of over 60% in size
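Measured in stably transfected Huh7 cells bearing a Rab9 promoter–luciferase construct: 24 h compound treatment at 37 °C, followed by luminescence detection.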
* = called active by the depositor; ? = inconclusive; nt = not tested or not shown; [ ] = another dose, or the depositor's remark. Sampled rows, rich in hits. Any-hit rate of the full collection: about 7.5%. The call rests on the fitted dose curve; in most records, active means well fitted curve in the direction sought with a large enough effect; inconclusive means small, poorly fitted or top-dose-only effect, or another doubt; inactive means no such curve, though single readings can be large; an effect the other way counts as inactive or inconclusive. Potency means the concentration at half of the fitted maximal effect.

SMILES	ELG1 genotox	NPC1 prom act	FLuc counter	SMN2 splice enh	Rab9 promoter act
Cc1ccc(-c2nnc(Nc3ccc4c(c3)OCO4)c3ccccc23)cc1S(N)(=O)=O	-3.1%	2.8%	23.9µM*	-26.3%	-1.4%
O=C(CCC(=O)NNC(=O)c1ccc(Cl)cc1Cl)NCc1ccccc1	0.9%	-1.0%	0.5%	nt	2.7%
CC(C)Oc1ccc(-c2nc(NCC3CCCO3)c3ccccc3n2)cc1 (centres undefined)	-6.6%	-3.2%	9.53µM*	nt	3.0%
O=C(CSc1ccc(-c2ccccc2)nn1)c1ccccc1	?	?	16.9µM*	?	?
Cc1cc(N2CCOCC2)ccc1/C=C1\NC(=O)N(CC(=O)Nc2ccccc2C)C1=O	19.9%	12.5%	?	?	0.6%
COc1ccc(-c2cc(C(=O)NCC3CCCO3)c3ccccc3n2)c(OC)c1 (centres undefined)	-9.9%	-6.6%	0.5%	nt	-3.3%
O=C(COCc1cc(-c2ccc3c(c2)OCO3)on1)N1CCCCC1	?	?	19µM*	nt	?
C/C(=N/O)c1ccccn1	-2.4%	2.1%	-0.1%	7.4%	-3.3%
Cc1[nH]nc(-c2ccc(O)cc2O)c1-c1nc2ccccc2s1	19.4%	0.3%	-13.4%	-20.2%	-0.1%
COc1ccc(-c2noc(-c3ccccc3C(=O)NCc3ccco3)n2)cc1OC	-19.3%	8.9%	19µM*	-9.7%	-2.6%
Cc1nc(-c2ccccn2)nc(N2CCOCC2)c1Cl	-2.1%	-1.2%	0.9%	nt	3.3%
O=C(CCCN=C1NS(=O)(=O)c2ccccc21)OCC(=O)c1ccc(Br)cc1	1.9%	2.3%	-22.5%	nt	-3.6%
CC(C)(C)c1ccc(-c2nnc(SCC(=O)c3ccc4c(c3)OCCO4)o2)cc1	-3.2%	-2.3%	23.9µM*	-40.4%	-16.9%
O=C(Nc1ccc(Cl)c(Cl)c1)C1CC(=O)N(c2ccc(Br)cc2)C1 (centres undefined)	2.2%	-2.3%	-0.3%	-78.8%	-2.4%
Cc1ccc(OCC(=O)NN=C2c3ccccc3-c3ccccc32)cc1	0.6%	-4.7%	3.6%	-13.7%	5.0%
COc1cc(/C=C2/C(=O)NN(c3cccc(Cl)c3)C2=O)cc(OC)c1O	9.2%	1.4%	21.3µM*	nt	0.1%
COc1cc(SC)ccc1C(=O)Nc1ccc(C)cc1	?	?	1.9µM*	nt	3.55µM*
CC(C)Cc1nnc(NC(=O)c2ccc(N3CCCC3=O)cc2)s1	0.0%	0.4%	-7.7%	nt	-3.7%
COc1ccc(/C=C2\CCc3ccccc3C2=O)cc1Cn1nc(C)cc1C	18.5%	-10.0%	13.5µM*	-29.0%	-2.0%
CCOc1ccccc1C(=O)NN1C(=O)C2CCCCC2C1=O (centres undefined)	2.4%	-2.4%	0.2%	-4.1%	-0.3%
COc1cccc(-c2nnn(CC(C)=O)n2)c1	?	2.82µM*	6.75µM*	12.6µM*	2.51µM*
O=C(c1ccccc1)N1CCN(C(=O)c2ccc(OC(F)(F)F)cc2)CC1	-3.7%	1.9%	-0.7%	-0.1%	12.9%
CNC(=O)c1ccc(-c2ccc(F)cc2)s1	18.4µM*	?	9.53µM*	?	?
C=CCOc1c(Br)cc(/C=N/Nc2ccc(C(=O)O)cc2)cc1OCC	?	2.82µM*	30.1µM*	8.91µM*	3.55µM*
CC(=O)c1cccc(NS(=O)(=O)c2c(C(=O)N3CCCCCC3)c(C)n(C)c2C)c1	nt	nt	-6.8%	nt	nt
SMILES	ELG1 genotox	NPC1 prom act	FLuc counter	SMN2 splice enh	Rab9 promoter act
CC(/C=C1\SC(=S)N(CCCC(=O)Nc2ccc(C(=O)O)c(O)c2)C1=O)=C\c1ccccc1	?	18.4%	10.7µM*	35.5µM*	?
Brc1ccc(-c2noc(-c3ccccn3)n2)o1	?	0.562µM*	2.69µM*	nt	0.447µM*
Nc1nc2ccccc2n1/N=C/c1ccc([N+](=O)[O-])s1	-0.8%	-14.7%	5.2%	-69.9%	-32.0%
CC(=O)Nc1cccc(-c2cn3cccnc3n2)c1	nt	nt	-2.0%	nt	nt
Cn1nnc2cc(C(=O)NCc3ccco3)ccc21	nt	nt	0.7%	-5.2%	nt
O=C(CNC(=O)c1ccc(Cl)cc1Cl)OCCOc1ccccc1	7.1%	14.6%	16.9µM*	nt	13.2%
Cc1nc(C)n(CCNC(=O)c2ccco2)n1	-1.1%	-0.8%	5.0%	nt	1.0%
COc1ccc(OC)c(NC(=O)Nc2nnc(N3CCCCC3C)s2)c1 (centres undefined)	7.1%	11.4%	19µM*	nt	7.5%
O=C(/C=C/c1ccc(O)cc1)c1ccccc1	?	2.8%	2.69µM*	nt	?
O=C(Nc1nccs1)c1ccc(N2C(=O)C3CCCCC3C2=O)cc1 (centres undefined)	?	10.7%	21.3µM*	23.3%	15.6%
Cc1ccc(/C=N/Nc2cccc3cccnc23)c(O)c1	?	3.98µM*	1.51µM*	nt	?
Cc1ccn2c(Nc3ccc4c(c3)OCCO4)c(-c3ccc(C)o3)nc2c1	nt	nt	13.5µM*	?	nt
CCCCCCC[C@@H](C/C=C/CCC(=O)N(C)C/C(=C/Cl)C/C(=C\C(=O)N1C[C@H](O)CC1=O)OC)OC	-10.7%	nt	nt	nt	nt
CC(C)c1ccc(Cc2cn3cc(-c4cc5ccccc5oc4=O)nc3s2)cc1	nt	nt	-17.1%	-25.4%	nt
Cc1onc(-c2ccccc2)c1C(=O)N1CCN(Cc2ccccc2)CC1	-5.2%	-1.6%	5.1%	nt	5.1%
Cc1csc(NC(=O)c2cc(C)nc3ccccc23)n1	-7.2%	-6.8%	-9.4%	-0.9%	-1.8%
N/C(=N\OC(=O)CC1CCCCC1)c1ccc(Cl)cc1	?	4.0%	7.57µM*	nt	-5.1%
O=C1NN(c2cccc(Br)c2)C(=O)/C1=C\c1ccc(O)cc1	-0.1%	0.8%	15.1µM*	nt	-2.0%[1.84 µM]
O=C(NCC1CCCO1)c1ccc(COc2ccc(Cl)cc2)cc1 (centres undefined)	-5.2%	-1.1%	-11.1%	-46.1%	-2.9%
CC(C)(C)c1ccc(C(=O)Nc2nnc3n2CCS3)cc1	nt	nt	6.01µM*	nt	nt
